# Assay results taken from PubChem BioAssay (Tox21).
# Results filed as inconclusive are left out. Unmarked numbers belong to inactive results. Active and inactive are the calls of the source. The call rests on the fitted dose curve; in most records, active means well fitted cell-killing curve with a large enough effect in the repeat runs; inconclusive means weak or mixed curves, or effect the other way; inactive means flat fitted curve, though single readings scatter.
# Experiment: qHTS RealTime-Glo MT Cell Viability Assay in HEK293 cells - 16 hour (AID 1224872); further: nearly all actives have a fitted effect of over 50% in size; on activity change, negative = cytotoxicity: top concentration of the series differs between compounds
# Conditions: RealTime-Glo luminescence; series mostly up to 76.8 µM; activity change, negative = cytotoxicity: at the top concentration
# Source text: National Center for Advancing Translational Sciences [NCATS]
# NIH Chemical Genomics Center [NCGC]
# U.S. Environmental Protection Agency [EPA]
# National Institutes of Environmental Health Sciences [NIEHS]
# National Toxicology Program [NTP]
# U.S. Food and Drug Administration [FDA]
# Measure of cell viability is critical in the cell-base assay. Analysis of cell viability is necessary for the characterization of cell responses to cytotoxic drugs and environmental stress. A RealTime-Glo MT Cell Viability Assay to monitor cell viability in real time of continues cell culture during 40 hours of compound treatment was used to screen Tox21 10K library compounds in Hek293 cells. The RealTime-Glo MT Cell Viability Assay is a nonlytic, homogeneous, bioluminescent method to measure cell viability in real time using a simple, plate-based method. The assay involves adding NanoLuc luciferase and a cell-permeant prosubstrate to cells in culture. Viable cells reduce the proprietary prosubstrate to generate a substrate for NanoLuc luciferase. This substrate diffuses from cells into the surrounding culture medium, where it is rapidly used by the NanoLuc Enzyme to produce a luminescent signal. The signal correlates with the number of viable cells, making the assay well suited for cytotoxicity studies.
# Tox21 Assay Protocol Summary:
# The mixture of Hek293 cell suspension and reagents were dispensed at 600cells/6 ul/well in 1536-well tissue culture treated black solid bottom plates using a Multidrop dispenser. After the assay plates were incubated at a 37 C/5% CO2 incubator for 5 hours, 23 nL of compounds dissolved in DMSO, positive and negative controls was transferred to the assay plate by a pintool work station. The plates were incubated at 37 C for 40 hours. The luminescence intensity were measured at 0h, 8h, 16h, 24h, 32h and 40h time points using ViewLux plate reader during compound treatment.
# On the % scale 0 is the no-effect control and ±100 the full control effect; potency means the concentration at half of the fitted maximal effect.
SMILES,"activity change, negative = cytotoxicity",Potency
C=C[Si](C)(C)Cl,-7.44% [at 6.97 µM],–
CC/C=C\C/C=C\C/C=C\CCCCCCCC(=O)OC,-15.4%,–
C=CC(=O)OCCOC1C2CCC1C1CC=CC12 (stereo not given),-2.12% [at 15.8 µM],–
CC1(C)[C@H](C(=O)OCc2cccc(Oc3ccccc3)c2)[C@@H]1C=C(Cl)Cl,1.42%,–
CN1CCN(c2ccccc2/C=C2\SCCN(c3ccc(Cl)c(Cl)c3)C2=O)CC1,–,12.3 µM (active)
CC(C)=CCC[C@H](C)CC=O,10%,–
CC(Cc1ccc(O)c(O)c1)C(C)Cc1ccc(O)c(O)c1 (stereo not given),–,49 µM (active)
CCc1cccc(C)c1N(C(=O)C(=O)O)C(C)COC (stereo not given),11.1%,–
CC1(C)[C@H]2CC[C@]1(C)C(=O)C2,11.8%,–
Cc1cc(Br)ccc1NC(=O)CCl,–,38.9 µM (active)
c1ccc(-c2ccccc2-c2ccccc2)cc1,-17.4%,–
CCCC(C)C=O (stereo not given),2.19%,–
CCOc1nc(F)cc2nc(S(=O)(=O)Nc3c(Cl)cccc3C(=O)OC)nn12,6.59%,–
COc1cc(OC)nc(NC(=O)NS(=O)(=O)Nc2ccccc2C(=O)N(C)C)n1,7.64%,–
CSc1ccc(O)cc1C,-19.8%,–
Nc1ccc2c(S(=O)(=O)O)cccc2c1S(=O)(=O)O,3.63% [at 35.3 µM],–
CCCCNc1ccc(NCCCC)c2c1C(=O)c1ccccc1C2=O,9.94% [at 15.8 µM],–
Cc1ccc(C=O)cc1,6.39% [at 35.3 µM],–
CCNc1nc(NC(C)(C)C)nc(OC)n1,-23.9%,–
CCC(C)(C)c1ccc(CC(C)CN2C[C@@H](C)O[C@@H](C)C2)cc1 (stereo not given in full),-36.6% [at 35.3 µM],–

SMILES,"activity change, negative = cytotoxicity",Potency
O=C1OCc2ccccc21,3.77%,–
CCN(CCC#N)c1ccc(N=Nc2ccc([N+](=O)[O-])cc2)cc1,-1.25%,–
CCc1cccc(C)c1N(C(=O)CS(=O)(=O)O)C(C)COC (stereo not given),-3.17%,–
CCOC=C(C(=O)OCC)C(=O)OCC,4.57%,–
Cc1cccc(C)c1C,4.86%,–
CCCCCCCCOC(=O)c1cc(O)c(O)c(O)c1,–,6.92 µM (active)
C=CCc1cc(S(=O)(=O)c2ccc(O)c(CC=C)c2)ccc1O,–,27.5 µM (active)
CCN(CC)c1ccc(N=Nc2ccccc2)cc1,–,49 µM (active)
Oc1ccc(C2(c3ccc(O)c(C4CCCCC4)c3)CCCCC2)cc1C1CCCCC1,–,43.6 µM (active)
Nc1c(Br)cc([N+](=O)[O-])cc1Br,-13.5%,–
CN(C)CCOc1ccc(/C(=C(/CCCl)c2ccccc2)c2ccccc2)cc1,–,36.4 µM (active)
O=[N+]([O-])c1ccc(O)c2ncccc12,-16.6% [at 35.3 µM],–
CCC1(C)C(=O)N(Cl)C(=O)N1Cl (stereo not given),3.58%,–
CCCCCCCCCCCCS(=O)(=O)Cl,11.1% [at 15.8 µM],–
CN(C[C@@H](CC[N+]12CCC(C3CCCCC3)(CC1)CC2)c1ccc(Cl)c(Cl)c1)C(=O)c1cc(C(F)(F)F)cc(C(F)(F)F)c1,–,3.09 µM (active)
C=C(C)C1CCC(C)CC1O (stereo not given),5.18%,–
CC/C(=C(/c1ccc(O)cc1)c1ccc(OCCN(C)C)cc1)c1ccccc1,–,12.9 µM (active)
O=C1CCC/C=C\CCCCCCCCCC1,-12.6%,–
CCCOC(=O)c1ccc(O)cc1,–,49 µM (active)
COc1cccc(-c2ccc(/C=C\CN3CCCCCC3)cc2Cl)c1,–,43.4 µM (active)
